From PubChem BioAssay (EPA / NIEHS)
Inconclusive results are not listed. Calls of active or inactive are those of the source. How the source made its calls: active means hit-call score of the fitted dose curve at least 0.9, where 1 is the maximum; inconclusive means response in the unintended direction; inactive means score below 0.9.

Each compound was assayed on Sodium/Iodide Symporter (NIS), SLC5A5 (gene 6528) (assay: CPHEA_Stoker_NIS_Inhibition_RAIU: CPHEA's Radioactive Iodide Uptake (RAIU) Assay for Sodium/Iodide Symporter (NIS) Inhibition, Stoker and Laws Labs (AID 2283841)).
How it was run: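 Iodide uptake through human NIS is measured in an engineered HEK293T line. Cells take up 125I (329pM final) for 2 hours at room temperature alongside chemicals at 0.001–100uM. Retained radioactivity is counted, and the signal is expressed against DMSO controls.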

Row | SMILES | outcome | AC50
1 | C=CC(=O)OCCC(F)(F)C(F)(F)C(F)(F)C(F)(F)F | inactive | 
2 | CCN(CCO)S(=O)(=O)C(F)(F)C(F)(F)C(F)(F)C(F)(F)C(F)(F)C(F)(F)C(F)(F)C(F)(F)F | inactive | 
3 | C=CC(=O)OCC(F)(F)C(F)(F)C(F)(F)COC(=O)C=C | inactive | 
4 | NS(=O)(=O)C(F)(F)C(F)(F)C(F)(F)C(F)(F)C(F)(F)C(F)(F)F | inactive | 
5 | OCCCCC(F)(F)C(F)(F)C(F)(F)C(F)(F)F | inactive | 
6 | CCCCCCCCCCCCC[N+](C)(C)Cc1ccccc1 |  | 11.2 µM (active)
7 | O=C1C=CC(=O)N1c1ccccc1 |  | 9.92 µM (active)
8 | C[C@]12CC[C@H]3C(=CCc4cc(O)ccc43)[C@@H]1CCC2=O | inactive | 
9 | CCN=c1cc2oc3cc(NCC)c(C)cc3c(-c3ccccc3C(=O)OCC)c-2cc1C |  | 3.23 µM (active)
10 | O=S(=O)(OCC(F)(F)F)C(F)(F)C(F)(F)C(F)(F)C(F)(F)F | inactive | 
11 | CCCCCCCCn1sc(Cl)c(Cl)c1=O |  | 9.92 µM (active)
